Hits are enriched below; roughly 28% of the tested compounds scored in any of these assays.
CYP2C9 inhib: blockers of cytochrome P450 2C9 activity – biochemical, luminescence, ADME assay, primary screen; CYP2C9 Supersomes, luciferin-H conversion; inhibition, % at 5 µM; 96,000 tested, 20% active;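 active = blocking of liver enzyme CYP2C9 beyond about 50% at 5 µM, limit read from the data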
CD11b adhes inh: inhibitors of CD11b/CD18 adhesion to fibrinogen, primary screen, K562 cells, luminescence; inhibition, % at 10 µM; AID 1497, 2009; 93,000 tested, 0.54% active; Integrin beta-2 (Homo sapiens) + Integrin alpha-M (Homo sapiens), P05107+P11215; ATPlite luminescence; Mn2+ added to activate the integrin;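 active = primary inhibition of 50% or more at 10 µM, then 40% or more on retest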
CYP2C19 inhib: blockers of cytochrome P450 2C19 activity – biochemical, luminescence, ADME assay, primary screen; P33261; CYP2C19 Supersomes, luciferin-H EGE luminescence, 30 min; inhibition, % at 5 µM; 96,000 tested, 21% active; AID 778, 2007;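 active = CYP2C19 inhibition above a set limit at 5 µM in the primary screen, cut at about 50% in these data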;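 also: plate controls were negative control wells for no effect and 2.5 mM tranylcypromine positive control for full effect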
Target sequence (P33261 whole entry, looked up): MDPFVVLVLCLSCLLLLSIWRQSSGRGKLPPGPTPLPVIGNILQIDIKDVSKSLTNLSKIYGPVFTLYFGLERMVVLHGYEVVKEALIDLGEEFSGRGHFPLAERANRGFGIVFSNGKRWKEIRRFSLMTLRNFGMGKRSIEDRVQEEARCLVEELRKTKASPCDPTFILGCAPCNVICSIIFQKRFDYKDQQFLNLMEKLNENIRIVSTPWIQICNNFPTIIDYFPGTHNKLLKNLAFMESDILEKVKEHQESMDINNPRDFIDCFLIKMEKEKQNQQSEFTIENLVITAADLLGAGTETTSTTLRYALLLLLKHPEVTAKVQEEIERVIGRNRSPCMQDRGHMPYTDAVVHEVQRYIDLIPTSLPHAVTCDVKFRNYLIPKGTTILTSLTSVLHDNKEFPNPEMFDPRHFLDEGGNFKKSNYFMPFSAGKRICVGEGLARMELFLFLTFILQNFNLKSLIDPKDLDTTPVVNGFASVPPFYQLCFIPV
Mac1 fbg enh: enhancers of CD11b/CD18 adhesion to fibrinogen, primary screen, K562 cells, luminescence; ATPlite luminescence; activation, % at 10 µM; AID 1499, 2009; 93,000 tested, 0.07% active;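 active = 10 µM primary screen giving 50% or more activity, confirmed by 40% or more on retest at that dose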
CYP2C19 act: human CYP2C19 activators, primary screen, biochemical, luminescence; activation factor at 5 µM; recombinant CYP2C19, luciferin-H EGE luminescence; hits give high values; 0 = fully inhibited enzyme, 1 = untreated enzyme; 96,000 tested, under 10 active; Cytochrome P450 2C19 (Homo sapiens), P33261; AID 1025, 2008;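 active = activation factor of at least 2 at 5 µM in the primary screen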;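 also: 0 = wells with 2.5 mM tranylcypromine and 1 = vehicle-only wells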
CYP2C9 act: human CYP2C9 activators, primary screen, biochemical, luminescence; recombinant CYP2C9, luciferin-H conversion; hits give high values; factor 1 = untreated enzyme, 0 = blocked; activation factor at 5 µM; 96,000 tested, 1.4% active; AID 1024, 2008;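 active = activation factor of 2 or more for CYP2C9 at a 5 µM dose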;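 also: 0 = sulfaphenazole-blocked wells and 1 = vehicle-only wells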
Starred values were filed as active, the others as inactive; . = not tested or not shown.

SMILES | CYP2C9 inhib | CD11b adhes inh | CYP2C19 inhib | Mac1 fbg enh | CYP2C19 act | CYP2C9 act
CCOc1ccccc1OCCCC(=O)NC1=NCCS1 | -69 | -14 | 37 | -2 | 0.6 | 1.7
Cc1cc([N+](=O)[O-])ccc1NCc1ccccc1 | 52* | . | 87* | . | 0.1 | 0.5
CCOc1ccccc1C(=O)N1CCN(C(c2ccccc2)c2ccccc2)CC1 | 6 | -6 | 12 | 1 | 0.9 | 0.9
COc1cc(SC)ccc1C(=O)N(C)Cc1ccccc1 | -38 | . | 98* | . | 0 | 1.4
COCCCNC(=O)CCN1C(=O)COc2ccccc21 | -12 | . | 0 | . | 1 | 1.1
O=C(CCN1CCN(c2ccc(Cl)cc2)CC1)Nc1ccccc1F | 51* | -12 | 32 | 6 | 0.7 | 0.5
CC12CCC(c3nnc(SCC(=O)Nc4cccc5ccccc45)nc31)C2(C)C (stereo unspecified) | 22 | . | 16 | . | 0.8 | 0.8
CCN1CCN(C(=O)c2cc3sccc3n2CC(=O)c2ccccc2)CC1 | 42 | -20 | 59* | -2 | 0.4 | 0.6
O=C(CN1CCN(S(=O)(=O)c2ccc(Cl)cc2)CC1)Nc1ccc2c(c1)OCCO2 | 14 | 6 | 42 | -1 | 0.6 | 0.9
CN(Cc1ccccc1)S(=O)(=O)c1ccc(S(=O)(=O)N(Cc2ccc(F)cc2)C2CCCC2)cc1 | 58* | 4 | -6 | -3 | 1.1 | 0.4
CCOC(=O)C1=C(Nc2ccc(C)cc2)CC(C)(O)C(C(=O)OCC)C1c1ccccc1 (stereo unspecified) | -7 | . | 3 | . | 1 | 1.1
[O-][n+]1onc2c3cc(-c4ccccc4)nnc3ccc21 | 19 | -6 | 11 | -2 | 0.9 | 0.8
CCn1c(=O)n(CC)c2cc(S(=O)(=O)Nc3c(C)cccc3C)ccc21 | 67* | -5 | 94* | -6 | 0.1 | 0.3
CC(C)CC(=O)Nc1ccccc1Oc1ccccc1 | 3 | -1 | 25 | -1 | 0.8 | 1
Cc1ccc(-c2nc(C3CCN(S(C)(=O)=O)CC3)no2)cc1 | -8 | 4 | -6 | -3 | 1.1 | 1.1
CCn1c(=O)n(CC)c2cc(S(=O)(=O)Nc3cc(C)cc(C)c3C#N)ccc21 | 80* | -8 | 62* | 2 | 0.4 | 0.2
Cc1ccccc1S(=O)(=O)Cc1ccc(C(=O)NCCCOC(C)C)o1 | 29 | -11 | 29 | -1 | 0.7 | 0.7
Cc1cc(Cl)ccc1OCCCC(=O)NC1CCN(C)CC1 | -13 | -3 | 9 | -3 | 0.9 | 1.1
COc1cccc(/C=N/NC(=O)c2c(-c3ccccc3)noc2C)c1 | 67* | . | 50* | . | 0.5 | 0.3
O=C(COC(=O)c1ccccn1)Nc1ncc(C(F)(F)F)cc1Cl | 20 | -4 | 35 | -2 | 0.7 | 0.8
O=C1Nc2ccccc2/C1=C\c1cccn1-c1ccc(OC(F)(F)F)cc1 | 87* | -8 | 11 | -1 | 0.9 | 0.1
CSc1ncccc1C(=O)OCc1ccc(C#N)cc1 | 49 | -21 | 1 | -2 | 1 | 0.5
CCOCCCN(Cc1ccco1)C(=O)c1cc2c(=O)[nH]c3ccc(C)cc3c2s1 | 21 | -3 | 19 | -2 | 0.8 | 0.8
COc1ccccc1S(=O)(=O)Cc1ccc(C(=O)N2CCN(c3ccc(C)cc3)C(C)C2)o1 (stereo unspecified) | 91* | 19 | 55* | 1 | 0.4 | 0.1
O=C1c2ccccc2NC(c2ccc(F)cc2)N1Cc1ccco1 (stereo unspecified) | 68* | . | 53* | . | 0.5 | 0.3
SMILES | CYP2C9 inhib | CD11b adhes inh | CYP2C19 inhib | Mac1 fbg enh | CYP2C19 act | CYP2C9 act
Cc1ccc(C(=O)Nc2cccnc2)cc1NC(=O)c1ccco1 | 54* | -4 | -6 | -2 | 1.1 | 0.5
O=C(CN1CCN(CCC(=O)Nc2ccccc2F)CC1)Nc1ccc(F)cc1 | 64* | -14 | 15 | 2 | 0.8 | 0.4
CC(NS(=O)(=O)c1ccccc1)C(c1cccs1)N1CCN(c2ccccc2)CC1 (stereo unspecified) | 28 | 19 | 19 | -5 | 0.8 | 0.7
Cc1nc2ccc(NC(=O)c3cccc(S(=O)(=O)N4CC(C)OC(C)C4)c3)cc2s1 (stereo unspecified) | 66* | -27 | 71* | -2 | 0.3 | 0.3
COc1ccc(C(=O)N2CCCC(c3nc(-c4cc(OC)c(OC)c(OC)c4)no3)C2)cc1 (stereo unspecified) | 66* | -1 | 31 | 1 | 0.7 | 0.3
O=C(Nc1ccc2nn(-c3ccccc3)nc2c1)c1ccc2c(c1)OCCO2 | 56* | 3 | 59* | -7 | 0.4 | 0.4
O=C(c1ccc(CS(=O)(=O)c2ccccc2)o1)N1CCOCC1 | 23 | -2 | 18 | -2 | 0.8 | 0.8
CNS(=O)(=O)c1cccc(C(=O)OCC(=O)N2CCc3ccccc3C2)c1 | -70 | -21 | 33 | 6 | 0.7 | 1.7
Cc1ccc(S(=O)(=O)N2CCN(C(=O)C3=COCCO3)CC2)cc1C | 3 | -36 | 97* | -2 | 0 | 1
c1ccc(-n2nnnc2Oc2ccc(-n3ccnc3)cc2)cc1 | 99* | -4 | 100* | 2 | 0 | 0
COc1ccc(NC(=O)c2ccc(CN3CCN(c4ccccc4)CC3)cc2)cc1OC | 17 | -10 | 7 | 13 | 0.9 | 0.8
C=CCOC(=O)C1=C(C)NC(=O)NC1c1cn(-c2ccccc2)nc1-c1cccs1 (stereo unspecified) | 79* | -5 | 68* | 2 | 0.3 | 0.2
Cc1cccc(N(CC(=O)N/N=C/c2cc([N+](=O)[O-])ccc2Cl)S(C)(=O)=O)c1C | 33 | . | 53* | . | 0.5 | 0.7
CCOCc1cc(C)[nH]c(=O)c1C#N | 4 | . | 5 | . | 1 | 1

Screening results deposited in PubChem BioAssay by Sanford-Burnham Center for Chemical Genomics.
